Screens as filed in PubChem.
B2AR arrestin – agonists driving beta-arrestin recruitment to human beta2-adrenergic receptor | beta-arrestin recruitment to beta2AR, cell-based reporter | Potency, µM (series often up to 46.1 µM), for the others: at the highest dose activation, actives largely listed as activators | 0.02% of 330,000 active; active = well fitted activation curve with a large enough effect; inconclusive = small, poorly fitted or top-dose-only effect;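 also: potency is read from the fitted curve at half-maximal effect; 0% = DMSO controls and full agonism = EC100 isoproterenol or metaproterenol; nearly all actives have a fitted effect of over 65% in size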
D3 antag – blocks the human D3 dopamine receptor | D3R cells, DiscoveRx beta-arrestin luminescence, antagonist mode; active compounds read low | max response, negative = inhibition, % | 2.5% of 360,000 active | AID 652054; in the data active = max response below about -50%; inconclusive = no clear call, values can overlap the other calls; also: % is scaled to controls: 0 for no effect and ±100 for the full control effect
Target sequence (P35462 whole entry, looked up): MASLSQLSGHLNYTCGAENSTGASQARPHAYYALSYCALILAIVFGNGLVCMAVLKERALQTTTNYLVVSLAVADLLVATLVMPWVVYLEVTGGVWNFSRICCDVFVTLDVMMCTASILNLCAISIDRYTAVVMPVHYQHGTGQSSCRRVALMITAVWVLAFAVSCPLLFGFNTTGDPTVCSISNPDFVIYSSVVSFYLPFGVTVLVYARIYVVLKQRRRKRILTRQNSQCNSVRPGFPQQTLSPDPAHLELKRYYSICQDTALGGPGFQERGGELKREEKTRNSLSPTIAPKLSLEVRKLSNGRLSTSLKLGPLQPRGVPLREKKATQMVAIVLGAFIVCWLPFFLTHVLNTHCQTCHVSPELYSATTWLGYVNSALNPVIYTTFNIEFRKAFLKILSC
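Cells plated overnight at 1500 cells/well, then exposed to library compounds with dopamine controls for 90 minutes at 37 degrees C. DiscoveRx reagent added for 30–60 minutes at room temperature; luminescence read, quantitative HTS format.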
Giardia kill – kills Giardia lamblia; Giardia lamblia trophozoite viability; 0.15% of 340,000 active; activity change, % at 7.66 µM, hits read low; AID 540267; in the data active = activity change below about -80%; inconclusive = between about -30% and that limit;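 also: parasites exposed to compound for two days anaerobically before the ATP read; % is scaled to controls: 0 for no effect and ±100 for the full control effect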
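Viability, read as ATP luminescence: trophozoites at 100 cells/well, compound added, 48 hrs anaerobic at 37 deg C, then 15-30 min room-temperature development before reading.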
D3 ag – activates the human D3 dopamine receptor. D3R DiscoveRx beta-arrestin cells, luminescence, 90 min. max activation, %. 0.58% of 410,000 active. AID 652048; in the data active = max activation above about 30%; also: 0% is about no effect
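Cells at 1500/well, incubated overnight, then treated with pinned compounds (dopamine as control) for 90 min at 37 degrees C. DiscoveRx reagent added for 30 - 60 minutes at room temperature; luminescence read.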
The depositor's hits bear a star; ? = inconclusive; . = not tested or not shown; [ ] = dose if it differs, or a comment. The list is not random: actives were taken first. Their share in the collection is about 2.8%.

SMILES | B2AR arrestin | D3 antag | Giardia kill | D3 ag
O=C(CSc1nc2ccccc2nc1Cc1ccc(Cl)cc1)N1CCN(c2ccccc2F)CC1 | . | . | . | 37*
COCCNC(=S)NC1CC2CCC(C1)N2Cc1ccccc1 (stereo unspecified) | 0% | ? | 0 | -12
COc1cccc(C(=O)NCCc2csc3nc(-c4ccccc4F)nn23)c1OC | . | . | . | 8
Oc1cccnc1CN1CCCCC1 | . | 12 | 2 | -5
COc1ccc([C@H]2CC(=O)C=C(c3cccc(C(C)C)c3)C2)cc1 | 0% | -61* | -11 | -56
CCOc1ccccc1NC(=O)CC1C(=O)NCCN1C(=O)c1ccc(F)cc1 (stereo unspecified) | . | . | . | 1
OC(CN1CCN(c2ccccc2F)CC1)c1ccc(F)cc1 (stereo unspecified) | 0% | -8 | 0 | 36*
O=C(Cc1ccccc1)NCC(=O)OCC(=O)c1cccc2ccccc12 | . | . | 6 | .
CCN1CCN(C(c2cccc(F)c2)c2c(O)cc(C)n(Cc3ccco3)c2=O)CC1 (stereo unspecified) | . | . | . | 9
O=C1CC(c2cccc(Cl)c2)CC(O)=C1C=Nc1cccc(Cl)c1 (stereo unspecified) | -1% | 8 | 14 | 5
Cc1ccc(CCNC(=O)c2ccc(CNS(=O)(=O)c3ccc(F)cc3)cc2)cc1 | . | . | . | -5
CC(=O)OCC(NC(=O)C(COCc1ccccc1)NC(=O)OC(C)(C)C)C1OC(n2ccc(=O)[nH]c2=O)C(OC(C)=O)C1OC(C)=O (stereo unspecified) | . | . | 2 | .
COc1ccccc1NS(=O)(=O)c1cccc(C(=O)NC2CCN(Cc3ccccc3)CC2)c1 | -4% | -95* | -1 | -24
CCCC1=NN2C(=N)/C(=C\c3cc(C)n(-c4cc(C)cc(C)c4)c3C)C(=O)N=C2S1 | 0% | -57* | 1 | -9
O=[N+]([O-])c1ccccc1/C=C/CN1CCCCC1CO (stereo unspecified) | -2% | -3 | -11 | -9
C(=C\c1ccccc1)/CN1CCN(Cc2ccc3c(c2)OCO3)CC1 | -1% | -61* | 1 | -12
Cc1cc(=O)oc(C)c1C(=O)NCCCN1CCN(c2ccccc2F)CC1 | 0% | ? | 0 | -15
O=C(NC(c1ccccc1)c1ccc2ccccc2n1)C1CCN(CCOc2ccc(Cl)cc2Cl)CC1 (stereo unspecified) | . | -22 | . | -8
O=C1C2CCCN2C(=O)N1CCN1CCN(c2cccc(C(F)(F)F)c2)CC1 (stereo unspecified) | . | -17 | 0 | -18
CCC(CC)C(=O)Nc1ccc(C(=O)OCc2cc(=O)n3nc(C4CC4)sc3n2)cc1 | . | . | . | 27
COc1ccc([C@]23Cc4cc(OC)c(OC)cc4C(O2)c2c(cc(C)n(Cc4ccccc4)c2=O)O3)cc1 | -1%[9.22 µM] | . | . | .
O=[N+]([O-])c1ccccc1OCC(O)CN1CCN(CC(O)COc2ccccc2[N+](=O)[O-])CC1 (stereo unspecified) | -1% | -93* | -8 | -5
CCCOc1ccc(F)cc1-c1cc(C(=O)NC2CCCCC2)[nH]n1 | . | -102* | . | -19
O=C1OC2(c3ccccc31)c1cc(Br)c(O)c(Br)c1Oc1c2cc(Br)c(O)c1Br | . | . | . | 1
Cc1ccc(CN2C(=O)C(Cc3ccccc3)Nc3ncnc(N4CCN(c5ccccc5)CC4)c32)cc1 (stereo unspecified) | 0% | -140* | -13 | -65
SMILES | B2AR arrestin | D3 antag | Giardia kill | D3 ag
C/C=C/c1ccc(OCCCCN2CC(C)CC(C)C2)c(OC)c1 (stereo unspecified) | 0% | -74* | 5 | -39
COc1ccc(CNc2nc(Cl)nc3nc[nH]c23)cc1 | . | . | 2 | .
Cc1ccc(F)c(C2C3C=CCC(c4ccccc4)C3C(=O)N2Cc2ccccc2)c1 (stereo unspecified) | . | . | 0 | .
COc1ccc(-c2nc3ccc(NS(C)(=O)=O)cc3o2)cc1 | . | . | . | 3
CC(C)N(CCC(=O)c1ccc2ccccc2c1)Cc1ccccc1 | 0% | -132* | 1 | -76
CCOc1ccc(-n2c(SC(C)C(=O)OC)nc3c([nH]c4ccccc43)c2=O)cc1 (stereo unspecified) | . | . | . | -9
Cc1ccc(OCC(=O)Nc2ccccc2C(=O)OCc2cc(=O)n3nc(C4CC4)sc3n2)cc1 | . | . | . | 37*
CC(CN1CCCCC1)OC(=O)Cc1ccc(Cl)cc1 (stereo unspecified) | 0% | -58* | -3 | 3
CCn1c(-c2ccc(F)cc2)n[nH]c1=S | 0% | -88* | -16 | -6
CC(=O)Nc1nc(C)nc(-c2ccccc2OC(C)=O)n1 | 0% | 18 | 3 | 31*
CCc1c(C)c2ccc(O)c(CN3CCN(c4ccc(OC)cc4)CC3)c2oc1=O | . | . | . | -24
CCOC(=O)C(=CNc1ccc(O)c(C(=O)OC)c1)C(=O)OCC | . | 159 | -23 | 57*
Clc1cc2nc[nH]c2cc1Cl | -1% | 10 | 3 | 37*
Oc1c(C(Nc2ccccn2)c2cccnc2)cc(Cl)c2cccnc12 (stereo unspecified) | 2% | -121* | 9 | -5
COc1ccc(/C=C(\C#N)C(=O)NCCc2ccccc2)cc1OCc1ccccc1 | 0% | -5 | 14 | 3
CN1CCN(C2Cc3ccc(F)cc3Sc3cc(F)c(Cl)cc32)CC1 (stereo unspecified) | . | -105* | 13 | -21
COc1ccccc1CNC(=O)C1CCCN(S(=O)(=O)c2ccc3c(c2)oc(=O)n3C)C1 (stereo unspecified) | . | . | . | 2
